# Laboratory results taken from publication PMC5540273 (PLoS ONE, 2017).
# Test system: WNK1
# Conditions: concentration: 1 μM, replicates: in singlicate; n = 1
# 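Also: KINOMEscan kinase panel screen.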
row,Compound,%Inh
1,CC(C)(C)n1cnc2c(N)ncnc21 [SKF-97359],0%
2,Cc1cccc(Cn2ccn3c(=O)cc(N4CCOCC4)nc23)c1 [GSK2297542],9%
3,c1ccc(-c2cc(-c3c[nH]nc3-c3ccccn3)ccn2)cc1 [GW576604],0%
4,O=C(Nc1cccc(-c2nn3ncccc3c2-c2ccnc(Nc3cccc(C(F)(F)F)c3)n2)c1)c1c(F)cccc1F [GSK299495],15%
5,COc1cc2c(cc1OC[C@@H](O)CO)ncc1c3ccc(C#N)cc3[nH]c21,1%
6,N#Cc1ccc(-c2cc(-c3c[nH]nc3-c3ccccn3)ccn2)cc1 [GW693028],7%
7,Fc1ccc(-c2ncn(CCCN3CCOCC3)c2-c2ccccn2)cc1 [SB-211742],0%
8,COc1ccc(Nc2nccc(N3CCC(NC(=O)Nc4cccc(C(C)=O)c4)C3)n2)cc1 (stereo not drawn) [GSK1379731],4%
9,Cn1cc(-c2ccc3c(c2)CCN3C(=O)Cc2ccccc2Cl)c2c(N)ncnc21 [GSK2608885],0%
10,CNc1ncnc2[nH]ncc12 [SKF-18355],0%
11,Cc1cccc(-c2nc(Nc3ccc4ncsc4c3)c3ccccc3n2)n1 [GW867588],0%
12,[2H]C([2H])(c1cccc(C(F)(F)F)c1C)n1ccn2c(=O)nc(N3CCOCC3)cc12 [GSK2336394],7%
13,Cc1c2ccc(N(C)c3ccnc(Nc4cccc(S(N)(=O)=O)c4)n3)cc2nn1Cc1ccccc1.Cl.Cl [GW787226],0%
14,O=C(c1ccc(-c2cc(-c3c[nH]nc3-c3ccccn3)ccn2)cc1)N1CCOCC1 [GW812171],2%
15,CCn1cnc2c(N)ncnc21 [GW345098],0%
16,Cl.Nc1ncnc2occ(-c3ccc(NC(=O)Nc4cc(C(F)(F)F)ccc4F)cc3)c12 [SB-707548],4%
17,CC(=O)Nc1ccc(COc2ccc(Nc3ccnc4cc(-c5ccccn5)ccc34)cc2)cc1.Cl [GW440148],10%
18,Cc1nnc(-c2ccc3occ(-c4ccc(C(C)O)cc4)c3c2)o1 (stereo not drawn),0%

row,Compound,%Inh
1,Cc1nnc(-c2ccc3ncc(-c4ccc(S(C)=O)cc4)n3c2)o1 (stereo not drawn),0%
2,c1ccc(-c2n[nH]cc2-c2ccnc3ccccc23)nc1 [GW271431],7%
3,CCCCCc1nc2c(N)ncnc2n1CCCCC [SKF-97255],7%
4,CN1c2ccc(CNc3ccc(F)cc3)cc2-c2c(cnn2C)S1(=O)=O,0%
5,NCC(NC(=O)c1cc(-c2cn[nH]c2)c(-c2ccnc3[nH]ccc23)s1)c1ccccc1.O=C(O)C(F)(F)F.O=C(O)C(F)(F)F (stereo not drawn) [GSK1325775],6%
6,O=C(Nc1n[nH]c2cc(-c3cccc(F)c3)ccc12)C1CC1 [SB-735464],28%
7,COc1ccc(COc2cc(-n3cnc4ccccc43)sc2C(N)=O)cc1 [GSK1024304],0%
8,CN(C(=O)c1ccc(-c2cc(-c3c[nH]nc3-c3ccccn3)ccn2)cc1)C1CCOCC1 [GW810083],0%
9,O=c1cc(N2CCOCC2)nc2n(Cc3cccc(Cl)c3Cl)c(C3CC3)nn12 [GSK2358994],0%
10,COc1cc2ncn(-c3cc(OCc4sccc4Cl)c(C(N)=O)s3)c2cc1OC [GSK448459],19%
11,CCc1ccnc(/C=C/c2n[nH]c3cc(Sc4ccccc4C(=O)NC)ccc23)c1,0%
12,CSc1ccc(-c2cc3ncnc(SCC(=O)O)c3s2)cc1,0%
13,COc1ccc(Nc2nccc(N3CCC(NC(=O)Nc4cc(C)ccc4C)C3)n2)cc1 (stereo not drawn) [GSK1379741],7%
14,Cc1c(Cn2c(C)nn3c(=O)cc(N4CCOC(C)C4)nc23)cccc1C(F)(F)F (stereo not drawn) [GSK2344444],4%
15,O=C1NC(=O)C(N2CCc3ccccc32)=C1c1cccc(Cl)c1 [SB-408010],0%
16,Cn1ccc2ncnc(Oc3ccc(NC(=O)Nc4ccncc4)c(Cl)c3)c21,0%
17,O=C(NOCC1CC1)c1ccc(F)c(F)c1Nc1ccc(I)cc1Cl,0%
18,Cc1ccc(NC(=O)c2ccnc(N3CCN(C)CC3)c2)cc1-c1ccc(C(=O)NCC2CC2)cc1 [GW775604],0%
